Assay results reported in PubChem BioAssay (Tox21).
Inconclusive results are not listed. A call without a number means that no potency is given here. Calls of active or inactive are those of the source. Unless noted, the call rests on the fitted dose curve; in most records, active means well fitted curve in the direction sought with a large enough effect in the repeat runs; inconclusive means weak or mixed curves; inactive means no such curve, though single readings can be large; an effect the other way counts as inactive or inconclusive.

What was measured:
[1] = qHTS assay to identify small molecule agonists of the RXR signaling pathway - cell viability counter screen (AID 1159529); further: nearly all actives have a fitted effect of over 50% in size; further: potency means the concentration at half of the fitted maximal effect
In short: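 CellTiter-Glo luminescence gave viability in the wells also read for beta-lactamase. Cells (RXR-alpha-UAS-bla HEK 293T, 2% charcoal-stripped FBS medium) had 5 hr plating, then 16 hr compound exposure at 37 C; tetraoctyl ammonium bromide served as positive control.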

[2] = qHTS assay to identify small molecule antagonists of the retinoid acid receptor (RAR) signaling pathway - cell viability counter screen (AID 1159551); further: nearly all actives have a fitted effect of over 35% in size; further: potency means the concentration at half of the fitted maximal effect
In short: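 In this counter screen, the RARE-luciferase line C3RL4 was exposed for 6 h at 37 C and 5% CO2 to compounds with retinol at 1 uM final. Cellular ATP, read by luminescence, served as the viability measure.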

[3] = qHTS assay to identify small molecule antagonists of the retinoic acid receptor (RAR) signaling pathway (AID 1159552; further: nearly all actives have a fitted effect of over 50% in size; further: potency means the concentration at half of the fitted maximal effect)
In short: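 Luminescent RARE reporter read-out in C3RL4 cells: 6 hr co-treatment at 37 C of test compounds with retinol at 1 uM final. Cells plated overnight beforehand; luciferase reagent incubated 30 min at room temperature before reading.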

[4] = qHTS assay to identify small molecule agonists of the retinoic acid receptor (RAR) signaling pathway (AID 1159553); conditions: C3RL4 RARE luciferase reporter, agonist, 6 h; activation: at 73.3 µM (top of the series); further: potency means the concentration at half of the fitted maximal effect
In short: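 In this cell-based screen, 1,000 C3RL4 cells per well were cultured overnight, dosed with test chemicals in DMSO for 6 hr, and assessed for RARE luciferase luminescence.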

[5] = qHTS assay to identify small molecule agonists of the constitutive androstane receptor (CAR) signaling pathway - cell viability counter screen (AID 1224836); further: nearly all actives have a fitted effect of over 45% in size; further: potency means the concentration at half of the fitted maximal effect
In short: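 Cell viability multiplexed with the CAR agonist screen: CellTiter-Fluor fluorescence after 23 hr at 37 C. HepG2-CYP2B6-hCAR cells got compounds at 15 concentrations with PK11195 at 0.75 uM final.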

[6] = qHTS assay to identify small molecule antagonists of the constitutive androstane receptor (CAR) signaling pathway - cell viability counter screen (AID 1224837); further: nearly all actives have a fitted effect of over 45% in size; further: potency means the concentration at half of the fitted maximal effect
In short: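 CITCO at 50 nM final was added alongside compounds (15 concentrations) to double-stable hCAR/CYP2B6-2.2kb HepG2 cells. Following 23 hr at 37 C, cell viability was quantified by CellTiter-Fluor fluorescence intensity.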

[7] = target: Nuclear receptor subfamily 1 group I member 3 (Homo sapiens) (UniProt Q14994); experiment: qHTS assay to identify small molecule antagonists of the constitutive androstane receptor (CAR) signaling pathway (AID 1224838); further: nearly all actives have a fitted effect of over 40% in size
Sequence of Nuclear receptor subfamily 1 group I member 3 (Homo sapiens) (Q14994 whole entry, looked up): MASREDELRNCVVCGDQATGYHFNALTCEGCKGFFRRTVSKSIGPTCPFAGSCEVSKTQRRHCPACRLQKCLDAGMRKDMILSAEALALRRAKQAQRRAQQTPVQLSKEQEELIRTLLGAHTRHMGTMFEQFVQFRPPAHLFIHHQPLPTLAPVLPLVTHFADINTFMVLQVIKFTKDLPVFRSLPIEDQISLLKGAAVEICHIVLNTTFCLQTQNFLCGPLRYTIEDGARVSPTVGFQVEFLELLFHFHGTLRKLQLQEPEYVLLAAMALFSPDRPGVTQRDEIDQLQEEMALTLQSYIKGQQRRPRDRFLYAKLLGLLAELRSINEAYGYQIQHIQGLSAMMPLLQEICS
In short: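 Inhibition of CITCO-driven (50 nM final) CYP2B6 reporter expression is measured in HepG2 cells stably carrying hCAR. Fifteen compound concentrations are applied for 24 h at 37 C, followed by luciferase luminescence.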

[8] = target: Nuclear receptor subfamily 1 group I member 3 (Homo sapiens) (UniProt Q14994); experiment: qHTS assay to identify small molecule agonists of the constitutive androstane receptor (CAR) signaling pathway (AID 1224839); further: nearly all actives have a fitted effect of over 15% in size; further: potency means the concentration at half of the fitted maximal effect
In short: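 Luminescent ONE-Glo read-out after 24 hr, 37 C exposure of double-stable HepG2-CYP2B6-hCAR reporter cells to a 15-point compound series, in the presence of 0.75 uM PK11195 (final).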

[9] = qHTS assay to identify small molecule antagonists of the estrogen related receptor signaling pathway with the pleiotropic PPARgamma coactivator (PGC) from Tox21 10K library - cell viability counter screen (AID 1224840; active means well fitted cell-killing curve with a large enough effect in the repeat runs, not every such curve was filed as active; further: nearly all actives have a fitted effect of over 40% in size; further: potency means the concentration at half of the fitted maximal effect)
In short: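 Readout: fluorescence intensity from CellTiter-Fluor after 30 min at 37 C/5% CO2. Preceded by 17.5 h treatment of PGC/ERR cells with DMSO-dissolved compounds, added 6 h post-seeding.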

[10] = qHTS assay to identify small molecule agonists of the estrogen related receptor signaling pathway with the pleiotropic PPARgamma coactivator (PGC) from Tox21 10K library (AID 1224842); further: nearly all actives have a fitted effect of over 15% in size; further: potency means the concentration at half of the fitted maximal effect
In short: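 Luminescence from One-Glo (30 min, room temperature) measured after PGC/ERR cells had 18 h at 37 C with pinned compound (23 nL in DMSO). Cells had been seeded at 2,000 per well and pre-incubated 6 h.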

[11] = qHTS assay to identify small molecule antagonists of the estrogen related receptor (ERR) signaling pathway from Tox21 library - cell viability counter screen (AID 1224834); further: nearly all actives have a fitted effect of over 30% in size
In short: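 Counter screen run in ERR cells (2,000 cells/well): cells pre-incubated 6 h, then treated with compounds for 17.5 h at 37 C. Fluorescence was read 30 min after CellTiter-Fluor addition.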

[12] = target: Luciferin 4-monooxygenase (Photinus pyralis) (UniProt P08659); experiment: qHTS assay to identify small molecule inhibitors of firefly luciferase (AID 1224835); further: nearly all actives have a fitted effect of over 25% in size; further: potency means the concentration at half of the fitted maximal effect
Sequence of Luciferin 4-monooxygenase (Photinus pyralis) (P08659 whole entry, looked up): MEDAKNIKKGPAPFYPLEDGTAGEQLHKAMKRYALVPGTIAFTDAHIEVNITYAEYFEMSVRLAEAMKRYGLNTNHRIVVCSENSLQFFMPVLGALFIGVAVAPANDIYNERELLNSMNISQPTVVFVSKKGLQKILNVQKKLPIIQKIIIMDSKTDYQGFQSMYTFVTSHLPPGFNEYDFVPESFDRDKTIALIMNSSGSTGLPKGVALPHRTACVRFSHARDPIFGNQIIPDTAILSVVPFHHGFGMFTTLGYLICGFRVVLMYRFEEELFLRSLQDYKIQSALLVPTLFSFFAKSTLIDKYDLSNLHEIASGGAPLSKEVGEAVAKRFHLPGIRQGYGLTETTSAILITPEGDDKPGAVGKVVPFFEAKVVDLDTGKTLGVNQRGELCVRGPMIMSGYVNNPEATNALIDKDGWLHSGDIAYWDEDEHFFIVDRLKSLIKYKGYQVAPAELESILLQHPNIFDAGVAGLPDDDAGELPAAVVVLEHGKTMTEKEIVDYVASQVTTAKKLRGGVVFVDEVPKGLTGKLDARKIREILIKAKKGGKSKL
In short: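 Inhibition of purified Photinus luciferase is measured by luminescence. Substrate levels (D-luciferin, ATP) sit at their KM values. Each compound is tested in a concentration series.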

[13] = qHTS assay to identify small molecule antagonists of the estrogen related receptor signaling pathway with the pleiotropic PPARgamma coactivator (PGC) from Tox21 10K library (AID 1224841; call rule not given here; further: actives are mostly falling curves and most rising ones were filed inactive; nearly all actives have a fitted effect of over 50% in size; further: potency means the concentration at half of the fitted maximal effect)
In short: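 One-Glo luminescence, measured after half an hour at room temperature, quantified reporter output of PGC/ERR cells. These had been plated at 2,000 per well, incubated 6 h, dosed with compounds in DMSO, then kept 18 h at 37 C.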

[14] = qHTS assay to identify small molecule antagonists of the estrogen related receptor (ERR) signaling pathway - cell viability counter screen (AID 1224818)
In short: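 Viability of ERR cells, CellTiter-Fluor fluorescence; 17.5 h compound exposure at 37 C, DMSO vehicle; 30 min reagent incubation at 37 C/5% CO2.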

[15] = qHTS assay to identify small molecule antagonists of the estrogen related receptor (ERR) signaling pathway (AID 1224819;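 further: luminescence from an ERR-driven luciferase reporter measured with One-Glo reagent; nearly all actives have a fitted effect of over 50% in size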)
In short: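 Seed ERR cells 2,000/well; rest 6 h at 37 C/5% CO2; pin compounds in DMSO; incubate 18 h at 37 C; add One-Glo; wait 30 min at room temperature; measure luminescence.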

[16] = qHTS assay to identify small molecule agonists of the estrogen related receptor (ERR) signaling pathway (AID 1224820)
In short: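 Following a 6 h settling period, 2,000 ERR cells per well receive DMSO-dissolved compounds by pin tool and incubate 18 h at 37 C; agonist activity is scored from One-Glo luminescence read 30 min post-addition.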

[17] = tested on: estrogen-related receptor alpha (ERRalpha) with PGC-1alpha coactivator, human; experiment: qHTS assay to identify small molecule antagonists of the estrogen related receptor signaling pathway with the pleiotropic PPARgamma coactivator (PGC) (AID 1224821; calls by dose curve)
In short: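 Screening used NTP's PGC/ERR cells, dosed via pin tool with compound in DMSO alongside positive and negative controls. After 18 h at 37 C, One-Glo reagent sat 30 min at room temperature before luminescence detection.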

[18] = qHTS assay to identify small molecule antagonists of the estrogen related receptor signaling pathway with the pleiotropic PPARgamma coactivator (PGC) cell viability counter screen (AID 1224822)
In short: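 17.5 h compound treatment of PGC/ERR cells at 37 C; readout CellTiter-Fluor fluorescence; run alongside the PGC/ERR antagonist screen to flag cytotoxic compounds.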

[19] = qHTS assay to identify small molecule agonists of the estrogen related receptor signaling pathway with the pleiotropic PPARgamma coactivator (PGC) (AID 1224823)
In short: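 In this quantitative high-throughput screen, an 18 h, 37 C treatment of PGC/ERR cells with compounds in DMSO preceded a One-Glo luminescence read taken after 30 min at room temperature.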

[20] = target: Retinoic acid receptor RXR-alpha (Homo sapiens) (UniProt P19793); experiment: qHTS assay to identify small molecule agonists of the RXR signaling pathway (AID 1159527; calls by dose curve; further: nearly all actives have a fitted effect of over 35% in size)
Sequence of Retinoic acid receptor RXR-alpha (Homo sapiens) (P19793 whole entry, looked up): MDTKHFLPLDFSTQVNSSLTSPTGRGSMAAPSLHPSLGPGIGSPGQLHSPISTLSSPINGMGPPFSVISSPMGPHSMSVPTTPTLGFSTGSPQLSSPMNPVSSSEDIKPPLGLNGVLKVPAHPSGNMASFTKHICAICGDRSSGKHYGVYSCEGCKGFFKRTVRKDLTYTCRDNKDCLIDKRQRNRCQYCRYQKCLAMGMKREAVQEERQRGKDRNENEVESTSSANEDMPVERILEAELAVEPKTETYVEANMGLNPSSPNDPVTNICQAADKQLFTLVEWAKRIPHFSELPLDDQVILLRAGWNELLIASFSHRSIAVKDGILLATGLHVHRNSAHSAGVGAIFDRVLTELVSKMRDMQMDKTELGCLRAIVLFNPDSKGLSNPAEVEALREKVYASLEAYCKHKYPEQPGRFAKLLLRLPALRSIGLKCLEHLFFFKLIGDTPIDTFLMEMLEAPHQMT
In short: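 Agonist-mode beta-lactamase reporter assay: HEK 293T RXR-alpha-UAS-bla cells treated 16 hr at 37 C with compounds, 9-cis retinoic acid as positive control. LiveBLAzer FRET substrate, 405 nm excitation, 460/530 nm emission.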

| SMILES | Potency [1] | Potency [2] | Potency [3] | Potency [4] | Potency [5] | Potency [6] | Potency [7] | Potency [8] | Potency [9] | Potency [10] | Potency [11] | Potency [12] | Potency [13] | outcome [14] | outcome [15] | outcome [16] | outcome [17] | outcome [18] | outcome [19] | Potency [20] |
| --- | --- | --- | --- | --- | --- | --- | --- | --- | --- | --- | --- | --- | --- | --- | --- | --- | --- | --- | --- | --- |
| c1ccc(C[n+]2cccc3ccccc32)cc1 | inactive | inactive | inactive | inactive | inactive | inactive | inactive | inactive | inactive | inactive |  |  |  |  |  |  |  |  |  |  |
| CC(=O)N/N=C/c1ccc([N+](=O)[O-])o1 | inactive | inactive | 29.8 µM (active) |  | inactive | inactive | inactive | inactive | inactive | inactive | inactive | inactive | inactive |  |  |  |  |  |  |  |
| CC(=O)Nc1cc(S(=O)(=O)O)cc2cc(S(=O)(=O)O)c(N=Nc3ccccc3)c(O)c12 | inactive | 24.3 µM (active) | inactive | inactive | 30.6 µM (active) | 27.3 µM (active) | inactive | inactive | 27.3 µM (active) | inactive |  |  |  |  |  |  |  |  |  |  |
| CCOc1cccc(-n2cc(C(=O)N3CCN(c4cc(C(=O)O)c5ccccc5c4)CC3)nc2-c2ccc(C)cc2)c1 | inactive | inactive | inactive | inactive | inactive | inactive | inactive | inactive |  | inactive |  | inactive |  |  |  |  |  |  |  |  |
| COc1ccccc1Oc1c(NS(=O)(=O)c2ccc(C(C)(C)C)cc2)nc(-c2ncccn2)nc1OCCO | inactive | inactive | inactive |  | inactive | inactive | inactive | inactive | inactive | inactive | inactive |  |  |  |  |  |  |  |  |  |
| O=C1c2ccccc2C(=O)C1c1ccc(Br)cc1 | inactive | inactive | inactive | inactive | inactive | inactive | inactive | 29.8 µM (active) | inactive | 13.3 µM (active) | inactive |  | inactive |  |  |  |  |  |  |  |
| CC(C)C=O | inactive | inactive | inactive | inactive |  | inactive | inactive | inactive | inactive | inactive | inactive |  | inactive |  |  |  |  |  |  |  |
| CN1C(=O)c2ccccc2C1=O | inactive | inactive | inactive |  |  | inactive | inactive | inactive | inactive | inactive | inactive | inactive | inactive | inactive | inactive | inactive | inactive | inactive | inactive |  |
| O=C1c2ccccc2C(=O)C1(O)O |  |  | inactive |  |  |  |  | inactive | inactive | inactive |  | inactive | inactive |  |  |  |  |  |  | inactive |
| C=CC(=O)[O-].C=CC(=O)[O-].[Zn+2] | inactive | inactive | inactive |  | inactive | inactive | inactive | inactive | inactive |  | inactive | 2.19 µM (active) |  |  |  |  |  |  |  |  |
| CC(=O)c1ccc([N+](=O)[O-])cc1 | inactive | inactive | inactive | inactive | inactive | inactive |  |  | inactive | inactive |  | inactive |  |  |  |  |  |  |  |  |
| O=C(O)c1cccc(-c2noc(-c3ccccc3F)n2)c1 | inactive | inactive | 0.422 µM (active) | 0.003 µM (active) | inactive | inactive | inactive | 0.0075 µM (active) | inactive |  |  | 0.0087 µM (active) |  |  |  |  |  |  |  |  |
| COc1ccccc1N1CCN(CC(O)COc2cccc3ccccc23)CC1 (configuration not stated) | 12 µM (active) | inactive | 26.6 µM (active) | inactive | inactive |  | inactive | inactive | inactive |  |  | inactive |  | inactive |  |  |  | inactive |  |  |
| CCOC(=O)c1ccccc1C(=C1C=C(Br)C(=O)C(Br)=C1)c1cc(Br)c(O)c(Br)c1 | inactive | inactive | inactive | inactive | inactive | inactive |  |  |  | inactive |  | 66.8 µM (active) |  |  |  |  |  |  |  |  |
| CCOc1ccc(Cc2nccc3cc(OCC)c(OCC)cc23)cc1OCC | inactive | inactive | inactive | inactive | inactive |  | inactive | inactive | inactive |  |  | inactive |  |  |  |  |  |  |  |  |
| CCCCC(CC)CN (configuration not stated) | inactive | inactive | inactive | inactive | inactive | inactive | inactive | inactive | inactive | inactive |  | inactive |  |  |  |  |  |  |  |  |
| CCCCCCCCCI | inactive | inactive | inactive |  | inactive | inactive | inactive | inactive | inactive |  | inactive |  | inactive |  |  |  |  |  |  |  |
| O=c1[nH]ncc2ccccc12 | inactive | inactive | inactive | inactive | inactive | inactive | inactive | inactive | inactive |  | inactive | inactive |  |  |  |  |  |  |  |  |
| CC(C)c1nc(CN(C)C(=O)N[C@H](C(=O)N[C@@H](Cc2ccccc2)C[C@H](O)[C@H](Cc2ccccc2)NC(=O)OCc2cncs2)C(C)C)cs1 | 9.52 µM (active) | inactive | inactive | inactive |  |  | inactive | inactive |  | inactive |  | inactive | 23.7 µM (active) |  |  |  |  |  |  |  |
